# Several values for one entry are separate records, joined by “and”; a condition that tells them apart may be missing. Equal entries are not always repeated. Activity calls are given as the source filed them. Unless noted, no rule for the calls is given here.
# Key:
# [1] = liver-stage malaria parasite load reduction – cell-based, known kinase inhibitor set, luminescence, hepatoma host viability (AID 624392); conditions: Plasmodium liver stage in hepatoma cells, luciferase luminescence, concentration not given here; liver cell % of control: measured here: host liver cell viability; parasite % of control: stronger effect = lower value;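 also: infected cells incubated roughly two days before readout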
# [2] = system: Hepatitis C virus NS3 helicase; assay: blockers of NS3h binding to ssDNA – biochemical, fluorescence polarization, LOPAC1280 library, primary screen (AID 687035; in the data active = inhibition above about 37%); conditions: Purified HCV NS3 helicase, Cy5-dT15 ssDNA binding fluorescence polarization; stronger effect = higher value; concentration not given here
# [3] = compounds altering Cy5-DNA-NS3h complex signal – biochemical, LOPAC1280, artefact control for HCV NS3 helicase inhibitor project (AID 687037); conditions: Cy5-DNA-NS3h complex fluorescence interference counterscreen
# [4] = signal quenchers or enhancers, Cy5 substrate/SSB – biochemical, NIH Clinical Collection, E. coli SSB, artefact control for HCV NS3 helicase inhibitor project (AID 743268); conditions: Cy5-oligo bound E. coli SSB, fluorescence interference
# [5] = system: Hepatitis C virus NS3 helicase; assay: blockers of NS3h binding to DNA – biochemical, fluorescence polarization, NIH Clinical Collection, primary screen (AID 743270); conditions: NS3 helicase binding to Cy5-dT15 DNA, stronger effect = higher value, concentration not given here
# [6] = target: Single-stranded DNA-binding protein (Escherichia coli (strain K12)) (UniProt P0AGE0); assay: SSB-ssDNA binding inhibitors – biochemical, fluorescence polarization, NIH Clinical Collection, counter-screen for HCV NS3 helicase inhibitor project (AID 743271; in the data active = inhibition above about 28%); conditions: E. coli SSB-DNA binding, stronger effect = higher value, concentration not given here
# [7] = compounds distorting NS3 helicase fluorescence signal – biochemical, NIH Clinical Collection, artefact control for HCV NS3 helicase inhibitor project (AID 743272); conditions: fluorescence interference counterscreen, HCV NS3 helicase assay; stronger effect = lower value;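 also: HCV NS3 helicase with a Cy5 labelled single stranded DNA probe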
smiles,measurement,setting,value
COc1cc(NC(=O)c2nccnc2N)cc(C(=O)Nc2cccc(C(F)(F)F)c2)c1,liver cell % of control,[1],97.3%
same,parasite % of control,[1],84.9% (inactive)
CC(C)n1cnc2c(Nc3ccc(F)c(Cl)c3)nc(NCCO)nc21,liver cell % of control,[1],96.9%
same,parasite % of control,[1],107% (inactive)
CC(C)C(CO)Nc1nc(Nc2ccc(Cl)c(C(=O)O)c2)c2ncn(C(C)C)c2n1 (centres undefined),liver cell % of control,[1],94.7%
same,parasite % of control,[1],116% (inactive)
CC(C)CC(CO)Nc1nc(Nc2cccc(Cl)c2)c2ncn(C(C)C)c2n1 (centres undefined),liver cell % of control,[1],102%
same,parasite % of control,[1],148% (inactive)
CCN1CCN(Cc2ccc(NC(=O)c3cc(NC(=O)c4ccno4)cc(OC)c3)cc2C(F)(F)F)CC1,liver cell % of control,[1],99.7%
same,parasite % of control,[1],75.7% (inactive)
C=CC(=O)Nc1cccc(CN2C(=O)N(c3cc(OC)cc(OC)c3)Cc3cnc(NCCCCN(CC)CC)nc32)c1,liver cell % of control,[1],102%
same,parasite % of control,[1],70.3% (active)
O=C(Nc1ccc(-c2csc(Nc3ccc(Cl)cc3)n2)cc1)c1ccccc1,liver cell % of control,[1],103%
same,parasite % of control,[1],110% (inactive)
CCN1CCN(Cc2ccc(NC(=O)c3cc(NC(=O)c4cncc(-c5ccc(C#N)cc5)c4)cc(OC)c3)cc2C(F)(F)F)CC1,liver cell % of control,[1],77.4%
same,parasite % of control,[1],95.5% (inactive)
NS(=O)(=O)c1ccc(-c2ccc(C=C3NC(=S)NC3=O)o2)cc1,liver cell % of control,[1],98.7%
same,parasite % of control,[1],100% (inactive)
CCN1CCN(Cc2ccc(NC(=O)c3cc(NC(=O)c4cnnc5ccccc45)cc(OC)c3)cc2C(F)(F)F)CC1,liver cell % of control,[1],94.5%
same,parasite % of control,[1],85.8% (inactive)
COc1cc(Nc2ccccn2)cc(C(=O)Nc2cccc(C(F)(F)F)c2)c1,liver cell % of control,[1],92.4%
same,parasite % of control,[1],74.9% (inactive)
CCN1CCN(Cc2ccc(NC(=O)c3ccc(C)c(NC(=O)N4CCNC4=O)c3)cc2C(F)(F)F)CC1,liver cell % of control,[1],93%
same,parasite % of control,[1],163% (inactive)
Cc1ccc(C(=O)Nc2cccc(C(F)(F)F)c2)cc1Nc1cnccn1,liver cell % of control,[1],98.3%
same,parasite % of control,[1],23.7% (inactive)
CC(=O)Nc1ccc(C(C)C(=O)Nc2ncc(C(C)C)s2)cc1 (centres undefined),liver cell % of control,[1],53.4% and 52.2% and 52.5%
same,parasite % of control,[1],136% (inactive) and 128% (inactive) and 133% (inactive)
C=CC(=O)N1CCCC(Nc2nc(Nc3ccc(N(C)C(=O)CC)cc3C)nc3nc[nH]c23)C1 (centres undefined),liver cell % of control,[1],105%
same,parasite % of control,[1],93.2% (inactive)
COc1cc(NC(=O)c2nccn2C)cc(C(=O)Nc2cccc(C(F)(F)F)c2)c1,liver cell % of control,[1],91.3%
same,parasite % of control,[1],84.5% (inactive)
CC(C)(C)OC(=O)NC(COc1cncc(Br)c1)Cc1c[nH]c2ccccc12 (centres undefined),liver cell % of control,[1],95.1%
same,parasite % of control,[1],98.7% (inactive)
C=CC(=O)Nc1ccc(Nc2nc(NC3CCC(N(C)C)CC3)nc3c2ncn3C(C)C)cc1 (centres undefined),liver cell % of control,[1],57.1%
same,parasite % of control,[1],6.69% (inactive)
COc1cc(C(=O)NC2CCN(C)CC2)ccc1Nc1ncc2c(n1)N(C1CCCCC1)CCC(=O)N2C,liver cell % of control,[1],81.9%
same,parasite % of control,[1],520% (inactive)
O=C(Nc1ccc(-c2csc(Nc3cccc(C(F)(F)F)c3)n2)cc1)c1cc([N+](=O)[O-])cc(C(F)(F)F)c1,liver cell % of control,[1],101%
same,parasite % of control,[1],70% (inactive)
C=CC(=O)Nc1cccc(N(C)c2ccnc(Nc3ccc(N4CCN(C)CC4)cc3)n2)c1,liver cell % of control,[1],95.1%
same,parasite % of control,[1],6.04% (inactive)
CCC(C)Oc1cc(-c2ccnc(Nc3cccc(Cl)c3)n2)ccn1 (centres undefined),liver cell % of control,[1],58.3%
same,parasite % of control,[1],150% (inactive)
Cc1nc(Nc2cnc(C=Cc3cc(C(=O)Nc4cccc(C(F)(F)F)c4)ccc3C)cn2)cc(N2CCNCC2)n1,liver cell % of control,[1],92.4%
same,parasite % of control,[1],144% (inactive)
CCC(CO)Nc1nc(Nc2cccc(Cl)c2)c2ncn(C(C)C)c2n1 (centres undefined),liver cell % of control,[1],90.3%
same,parasite % of control,[1],477% (inactive)
COc1cc(NC(=O)c2cc(C)on2)cc(C(=O)Nc2cccc(C(F)(F)F)c2)c1,liver cell % of control,[1],96.5%
same,parasite % of control,[1],66.6% (inactive)
COc1cc(NC(=O)c2ccnnc2)cc(C(=O)Nc2cccc(C(F)(F)F)c2)c1,liver cell % of control,[1],93.4%
same,parasite % of control,[1],97.5% (inactive)
NC(=O)c1cccc(-c2cnc(N)c(C(=O)c3cccnc3)n2)c1,liver cell % of control,[1],101%
same,parasite % of control,[1],179% (inactive)
CCOC(=O)N1CCN(/[N+]([O-])=N\Oc2ccc([N+](=O)[O-])cc2[N+](=O)[O-])CC1,inhibition,[2],-3% (inactive)
same,fluorescence ratio (interference),[3],1.1 (inactive)
O=C1CN(/N=C\c2ccc(-c3ccc([N+](=O)[O-])cc3)o2)C(=O)N1,inhibition,[2],-3% (inactive)
same,fluorescence ratio (interference),[3],1 (inactive)
CN(C)CC=CC(=O)Nc1cccc(-c2c[nH]c3ncnc(Oc4ccc(NC(=O)CC(=O)Nc5ccc(F)cc5)cc4F)c23)c1,liver cell % of control,[1],96.3%
same,parasite % of control,[1],155% (inactive)
CC/C(O)=N/S(=O)(=O)c1ccc(-c2c(-c3ccccc3)noc2C)cc1,fluorescence ratio,[4],1.03 (inactive)
same,inhibition,[5],-1.97% (inactive)
same,inhibition,[6],-2.76% (inactive)
same,fluorescence ratio,[7],1.01 (inactive)
Cc1cc(C(=O)Nc2cc(Nc3ccc4c(C=Cc5ccccn5)n[nH]c4c3)ccc2F)n(C)n1,liver cell % of control,[1],75.4% and 84.5% and 95.8%
same,parasite % of control,[1],17.4% (inactive) and 18.3% (inactive) and 40.1% (inactive)
O=C(O)COCCN1CCN([C@@H](c2ccccc2)c2ccc(Cl)cc2)CC1,inhibition,[5],-1.98% (inactive)
same,inhibition,[6],-1.64% (inactive)
same,fluorescence ratio,[7],0.95 (inactive)

# From PubChem BioAssay
